This is an account of results in ChEMBL document CHEMBL3988442, “University of Dundee, Small-Polar-MMV Screening Library” (2021).

SMILES strings stand for the structures. Screen size: about 48,000 compounds; about 13,000 (27%) showed an effect of 50% or more. This is one part of the list.

For the assay, the system named is Wolbachia pipientis. The assay can be described thus: Anti-Wolbachia Cell-Based Screen. The note with it: 5 µM. Type of assay: functional. On the set-up: scale not given: in the data most compounds retested in dose-response had high values.
Regarding `O=C(c1cc(C2CC2)nc2onc(-c3ccccc3)c12)N1CC[C@H](O)C1`, the “Percent Effect” value stood at 6.458%.
The value for `Cc1csc(CN2CC(CO)Oc3ccccc32)n1` (configuration not stated) was -31.8%; that for `CCn1nc(C)c(NC(=O)c2cc(NC(=O)C(C)C)n(C)n2)c1C` was 2.528%; that for `CCCn1cc(C(=O)NCCC(=O)NC2CCCCC2)c(C)n1` was -18.08%.
The value for `c1cc(CN2CCCN(c3ccc4cc[nH]c4n3)CC2)ccn1` was -27.97%; that for `CN(C)CCN1CC(C(=O)NCc2cccc(-n3cccn3)c2)CC1=O` (configuration not stated) was 7.096%; that for `O=C(c1cccc(Cl)c1)N1CCCC(Nc2ccc(F)cc2)C1` (configuration not stated) was -14.25%.
For the compound `Cc1cnn(C2CCCN(C(=O)c3cn4ccccc4n3)C2)c1` (configuration not stated), the “Percent Effect” value was 104.2%.
The value for `COc1ccc(-n2c(SCC(=O)O)nnc2-c2cn[nH]c2)cc1` was -10.86%; that for `CC(C)n1ccnc1CN1CCCN(C(=O)CC2C=CCC2)CC1` (configuration not stated) was 11%; that for `c1ccc(CN2CCC(NCCSc3cnn[nH]3)CC2)cc1` was -22.28%.
The value for `COc1c(CNCc2ccccc2CO)c(C)nn1C` was -3.857%; that for `c1ccc2c(N3CCOCC3)cnnc2c1` was 28.28%; that for `CCC(C(=O)NCc1ccncc1)N(c1ccc(OC)cc1)S(C)(=O)=O` (configuration not stated) was -7.147%.
The same measure for `O=C(O)C(F)(F)F.c1ccc(NC[C@@H]2CCC[C@@H]3CN(c4ncccn4)C[C@@H]32)nc1`: 13.12%; for `CN(C)CCN1CC[C@@H]2[C@@H]1CCN2C(=O)c1cccc(Cl)c1`: -16.88%; for `Cn1ccnc1CN1CCC2(CC1)CC(Nc1ccccn1)CO2` (configuration not stated): -5.655%.
For the compound `CC(C)N(CC(=O)Nc1cccc(C(=O)N(C)C)c1)C1CC1`, the “Percent Effect” value turned out to be 5.845%.
The value for `CCC(=O)N1CCCCC1c1nc(CN(C)C(C)=O)cc(N(C)C)n1` (configuration not stated) was 86.02%; that for `CO[C@H]1CCN(Cc2ccoc2)C[C@@H]1Cc1ccccc1.O=C(O)C(F)(F)F` was 68.19%; that for `Cc1cc(C)c2cc(CNCc3ccccc3)c3nn(C)c(=O)n3c2c1` was -7.626%.
Take `Cc1ncc(C(=O)N2C[C@H](CO)C[C@H](CN3CCOCC3)C2)c(=O)[nH]1`: the “Percent Effect” value is -13.12%.
The same measure for `N#CCCCS(=O)(=O)NC(=O)c1ccccc1F`: -12.54%; for `Cc1ccc(S(=O)(=O)NCCNC(=O)c2ccoc2)cc1F`: -0.905%.
The same measure for `O=C1CCC2(CCCN(C(=O)c3ccc[nH]3)C2)CN1CCc1c[nH]cn1` (configuration not stated): -3.691%; for `Cc1nn(C)c(N2CCOCC2)c1CNCc1ccc(CO)c(F)c1`: 138%; for `CN(CC1(CO)CCCC1)[C@@H]1c2ccccc2C2(CCNCC2)[C@H]1O`: 6.987%.
The same measure for `Cc1ncc(CN(C)C2CCCN(CCc3ccccc3)C2)n1C` (configuration not stated): -4.655%; for `CN(CCCN1CCOCC1)[C@@H]1c2ccccc2C2(CCNCC2)[C@H]1O`: 1.971%.
As for `O=C(O)C(F)(F)F.O=C1CC2(CCCCN2C(=O)c2ccncc2)CN1CC1CC1` (configuration not stated), the “Percent Effect” value is given as 106.2%.
The same measure for `N#Cc1cn[nH]c1NCc1cc(Br)ccc1O`: 83.36%; for `Cc1cccc(-n2cc(C(=O)N3CCCC(n4ccnc4)C3)nn2)c1` (configuration not stated): 7.382%.
The value for `Cc1cc(C(=O)N2CCc3nnc(N(C)C)cc3C2)c(C)n1C1CC1` was 2.988%; that for `CC(=O)Nc1nc2c(s1)C(C)(C)Nc1ccccc1S2` was 66.2%; that for `COc1ccccc1OCCCc1cncc(C(N)=O)c1` was -13.5%.
The same measure for `CC(NC(=O)NCCNc1ncccn1)c1cccs1` (configuration not stated): 10.74%; for `Cc1noc(C)c1CN(C)C(=O)c1ccc(NC2CC2)nc1`: -0.4037%.
Regarding `CC(=O)N1CCO[C@@H]2CN(S(=O)(=O)c3cccnc3)C[C@@H]2C1.O=C(O)C(F)(F)F`, the “Percent Effect” value was 105.8%.
`Cc1ccn(CCC(=O)NC(C)Cc2ccco2)n1` (configuration not stated): the “Percent Effect” value is 108%.
Consider `CC(NC(=O)C1(NC(=O)c2ccc3[nH]ncc3c2)CCCC1)C1CC1` (configuration not stated), for which the “Percent Effect” value is -1.4%.
The value for `N#CCc1ccc(NC(=O)N[C@H](CO)Cc2ccc(O)cc2)cc1` was -6.882%; that for `CCCOc1cccc(C(=O)N2CCCC(n3cncn3)C2)c1` (configuration not stated) was 99.87%; that for `COc1cccc(S(=O)(=O)NC(=O)COC2CCCC2)c1` was 0.104%.
The same measure for `O=C1NCCN(C(=O)CCN2CCCO2)C1c1cccc(F)c1` (configuration not stated): -39.77%; for `Cc1n[nH]c(C2CN(C(=O)c3cc(C4CC4)on3)CCO2)n1` (configuration not stated): 119.9%; for `Cc1noc(C2CCN(C(=O)CCNS(C)(=O)=O)CC2)n1`: -0.9329%.
The value for `CC(C)[C@H]1CN(S(=O)(=O)c2cccnc2)C[C@@H]1N` was -3.763%.
With `CC(C)(C)S(=O)(=O)c1ccc(N2CCN(c3ccccn3)CC2)nn1`, the “Percent Effect” value is listed as 14.84%.
The value for `N#Cc1cc(Cl)ccc1N1CCOC(C(N)=O)C1` (configuration not stated) was -16.78%; that for `Cc1cc(C(=O)NC2(C#N)CCSCC2)n(C)n1` was -9.689%; that for `CCc1nc2n(n1)CCCC2NC(=O)Nc1ccc(SC)c(F)c1` (configuration not stated) was -17.88%.
In the case of `Cc1ccc(S(N)(=O)=O)cc1C(=O)NC1CCCN(C)C1` (configuration not stated), the “Percent Effect” value turned out to be 108%.
For the compound `CC1c2ncc(CN3CCN(C)CC3)n2CCN1Cc1ccc(F)cc1.O=C(O)C(F)(F)F.O=C(O)C(F)(F)F.O=C(O)C(F)(F)F` (configuration not stated), the “Percent Effect” value was determined as 94.11%.
The same measure for `COc1cccc(C(=O)Nc2ccc(OCCC(N)=O)cc2)c1OC`: 3.494%.
The value for `CC(=O)N1CC2(CCN(C(=O)c3cccc4[nH]ccc34)CC2)C1` was -2.889%; that for `O=C(Nc1cnccn1)[C@@H]1COC[C@H]2CN(c3ncc(F)cn3)C[C@H]21` was -14.05%; that for `CCCN(c1ccccc1C(=O)O)S(=O)(=O)c1cccc2cccnc12` was -16.07%.
Turning to `CC(NC(=O)CCCc1ccc(Cl)cc1)c1nnn[nH]1` (configuration not stated), the “Percent Effect” value was -9.693%.
The same measure for `COc1ccc(OC)c(S(=O)(=O)NCC2(OC)CCSC2)c1` (configuration not stated): -19.77%; for `CN1CCOC(C)(C(=O)Nc2nc(C(C)(C)C)cs2)C1` (configuration not stated): 82.99%.
The same measure for `Cc1noc(C)c1-c1cccc(C2CN(CC(=O)N(C)C)CCO2)n1.O=CO` (configuration not stated): 138.9%; for `CN1CC(c2cc(O)nc(NCc3ccccc3Cl)n2)CC1=O` (configuration not stated): 83.2%; for `Cc1c(CNC(=O)C2CCCCCN2C)oc2ccccc12` (configuration not stated): 0.5854%.
The value for `Cn1cnc2c1CCN(Cc1cccc(OCC(N)=O)c1)C2` was -0.9151%; that for `CN1CCC(N2CCC[C@H]2c2nc(-c3cncnc3N)no2)CC1` was -6.986%; that for `Cc1nc(Oc2ccccc2Cl)sc1C(=O)O` was 98.65%.
Regarding `O=C(Cc1ccccn1)N1CCC2(CC1)[C@H](O)C[C@@H]2O`, the “Percent Effect” value is listed as 131.3%.
